# FBPA Giardia inh: blocks Giardia fructose-bisphosphate aldolase activity. AID 2451. Potency, µM (series often up to 59.6 µM), without a hit: at the highest dose activity, negative = inhibition, hits mostly inhibitors. purified Giardia FBPA. hit rate 0.71% among 290,000. A8B2U2; also: potency is read from the fitted curve at half-maximal effect; % is scaled to controls: 0 for no effect and ±100 for the full control effect; nearly all actives have a fitted effect of over 55% in size
#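 Giardia FBPA (40 nM reagent) was preincubated 10 min at RT with compound (up to 57.5 uM final), then substrate plus GAPDH/TPI/NAD/arsenate coupling system with diaphorase/resazurin was added; resorufin fluorescence (525/598 nm) was read after 20 min.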
# Cycloheximide cs: affects cycloheximide protein synthesis inhibition readout, counter-screen | cell reporter, cycloheximide protein synthesis inhibition counterscreen | max response, % | hit rate 12% among 300,000 | AID 2314; in the data active = max response mostly above about 13%, no sharp cut-off; inactive = mostly below about 14%; also: read at 38.3 µM for the half of the compounds with a filed dose; 0% is about no effect
# TbPYK inhibitor: T. brucei pyruvate kinase inhibition; AID 624173; Potency, µM (series often up to 76.8 µM), inactives show at the top dose activity, negative = inhibition, most hits filed as inhibitors; TbPYK enzyme, Kinase-Glo Plus ATP luminescence, 45 min; hit rate 0.12% among 410,000; Q57TT1; also: potency is read from the fitted curve at half-maximal effect; % is scaled to controls: 0 for no effect and ±100 for the full control effect; nearly all actives have a fitted effect of over 50% in size
#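 Screened from lowest to highest concentration, compounds were pinned into TbPYK/substrate mixtures, and ADP (130 uM final) was added. Plates sat at room temperature for 45 min prior to Kinase-Glo Plus detection by luminescence.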
# Shiga inhibitor: blocks Shiga toxin action in Vero cells. hit rate 9.2% among 290,000. Vero cells, Shiga toxin protein synthesis inhibition reporter. inhibition, % at 38.7 µM; in the data active = inhibition mostly above about 28%, no sharp cut-off; inactive = mostly below about 43%; also: 0% is about no effect
# LmPK inh: blocks Leishmania mexicana pyruvate kinase activity | Q27686 | purified LmPK, Kinase-Glo ATP luminescence, 1 h | Potency, µM (series often up to 57.5 µM), for inactives: top-dose activity change, negative = inhibition, actives largely listed as inhibitors | hit rate 0.37% among 290,000 | AID 1721; also: potency is read from the fitted curve at half-maximal effect; % is scaled to controls: 0 for no effect and ±100 for the full control effect
# Target sequence (Q27686 whole entry, looked up): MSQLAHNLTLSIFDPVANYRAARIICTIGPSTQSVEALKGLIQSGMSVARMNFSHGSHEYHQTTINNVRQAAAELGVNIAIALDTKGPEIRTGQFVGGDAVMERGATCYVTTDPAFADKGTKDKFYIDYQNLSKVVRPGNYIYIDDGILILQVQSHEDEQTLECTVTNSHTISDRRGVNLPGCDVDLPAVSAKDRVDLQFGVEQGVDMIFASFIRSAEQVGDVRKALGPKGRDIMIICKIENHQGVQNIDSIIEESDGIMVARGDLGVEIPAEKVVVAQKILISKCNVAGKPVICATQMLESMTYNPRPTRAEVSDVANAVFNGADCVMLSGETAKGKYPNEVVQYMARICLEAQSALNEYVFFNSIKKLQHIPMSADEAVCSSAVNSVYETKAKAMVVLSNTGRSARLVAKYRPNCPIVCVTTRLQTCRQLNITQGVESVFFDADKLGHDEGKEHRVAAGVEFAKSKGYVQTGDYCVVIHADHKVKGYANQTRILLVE
#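 Purified LmPK (0.1 nM) with 0.5 mM PEP and 0.1 mM ADP in imidazole buffer pH 7.2 with MgCl2/KCl, 1 h at room temperature. ATP formed was read by luciferase luminescence and normalized to no-enzyme and uninhibited controls.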
# RE007 growth inh: less growth of the S. pombe RE007 Vpr strain. S. pombe RE007 Vpr strain, BacTiter-Glo ATP luminescence, 24 h. Potency, µM (series often up to 92.2 µM), inactives show top-dose activity change, negative = less growth, usual class: inhibitors. hit rate 0.21% among 360,000. AID 651644; active = well fitted falling curve with a large enough effect; inconclusive = small, poorly fitted or top-dose-only effect; inactive = no such curve, though single readings can be large or run the other way; also: potency is read from the fitted curve at half-maximal effect; % is scaled to controls: 0 for no effect and ±100 for the full control effect; nearly all actives have a fitted effect of over 50% in size
#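 Fission yeast RE007 carrying one integrated HIV-1 vpr copy, seeded at OD 0.01 in PMG+AL medium with 23 nL pinned compound. Grown 24 h at 30 degrees; viability read by BacTiter-Glo luminescence after 5 min.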
# An asterisk follows results filed as active; ? = inconclusive; . = not tested or not shown; + = active, no number; [ ] = another dose, or the depositor's remark. The full list was thinned out, with hits kept by preference. Unless noted, calls follow the shape of the dose curve; as a rule, active = well fitted curve in the direction sought with a large enough effect; inconclusive = small, poorly fitted or top-dose-only effect, or another doubt; inactive = no such curve, though single readings can be large; an effect the other way counts as inactive or inconclusive.
SMILES,FBPA Giardia inh,Cycloheximide cs,TbPYK inhibitor,Shiga inhibitor,LmPK inh,RE007 growth inh
CCCCOC(=O)NC(NCC(O)c1ccccc1)(C(F)(F)F)C(F)(F)F (centres undefined),-5.1%,-2.4,3.1%,-19.8,1.2%,12.1%
O=C(Nc1nnc(C(F)(F)F)s1)c1ccc(Br)s1,?,21.3*,-8.6%,54.3*,-2.2%,-6.9%
Cc1cc(C)n(-c2nnc(Nc3ccc(C(C)C)cc3)c3ccccc23)n1,.,.,-5.7%,.,.,.
CCN=c1sc(C(=O)NCCc2ccccc2)cc(=O)n1CC,2.4%,47.0*,-11.7%,97.3*,2.6%,-5.7%
C=C(C)CSC1=C(C#N)C(c2ccccc2Cl)CC(=O)N1 (centres undefined),-10.7%,0.3,12.6µM*,-8.9,4.3%,0.1%
CC(C)=CC(=O)Nc1nnc(-c2ccccc2C)s1,2.4%,28.1*,-1.7%,76.9*,7.9%,4.5%
C/C(=N/NC(=O)c1ccncc1)c1ccc(NC(=O)c2ccccc2)cc1,-1.8%,8.8,-0.5%,22.2,-11.7%,-4.1%
CCOC(=O)Nc1sc2c(c1C#N)CCCC2,-8.4%,30.6*,2.1%,73.9*,8.0%,?
CC(C)NCC(O)c1ccc(N)c(C#N)c1 (centres undefined),.,.,-1.5%,.,.,.
COc1ccc(O)c(-c2cn[nH]c2-c2cccs2)c1,-16.9%,-1.6,-1.8%,-7.8,1.0%,3.1%
CCCCN1C(=O)/C(=C/C=C2\Oc3ccccc3N2CC)SC1=S,-17.5%,-6.4,-7.9%,9.8,1.5%,6.4%
CCOC(=O)c1cc(-c2ccc(F)cc2)n(CCC(=O)NCc2ccccc2OC)c1C,.,.,4.0%[15.4 µM],.,.,.
CNc1nc(-c2c[nH]c3ccccc23)cs1,-20.5%,6.1,-7.7%,-1.6,-4.2%,-22.9%
COc1ccc(NC(=O)CSc2ncc3c(n2)-c2ccccc2N(Cc2ccc(C)cc2)S3(=O)=O)cc1Cl,.,.,7.4%,.,.,.
COc1ccc(O)c(C2=Nc3ccccc3N=C(c3cccs3)C2)c1,1.8%,15.5*,-5.3%,2.5,-0.7%,8.5%
COc1ccccc1CNc1nc2c(S(=O)(=O)c3ccccc3)nnn2c2ccc(Cl)cc12,.,.,1.3%,.,.,.
O=C(NCc1ccccn1)c1cc(-c2ccc(Cl)cc2)nc2ccccc12,5.4%,9.6,-10.6%,33.1*,0.1%,6.0%
Cc1cc(C)c2c(N)c(C(=O)c3ccc(Cl)cc3)sc2n1,3.3%,5.0,-5.0%,26.1,8.9%,-12.0%
Fc1ccc(-n2nnc(-c3ccccc3)n2)cc1,13.4%,-2.5,1.9%,-6.5,-2.2%,-2.3%
COCc1cc(C)nc2c1C(=O)NC(c1ccc(F)cc1)N2Cc1ccccc1 (centres undefined),.,.,3.3%,.,.,.
CCCCNC(=O)C1(C)CCCCN1C(=O)c1ccc(C)c(F)c1 (centres undefined),.,.,2.7%,.,.,5.4%[18.4 µM]
Cc1cc(Br)ccc1NC(=O)c1cn(C2CCCC2)c(=O)c2c1c1ccccc1n2C,.,.,-1.1%,.,.,.
COc1ccc(Nc2nccc(-c3ccc(C#N)cc3)n2)cc1,-1.1%,8.0,14.9%,-11.6,-1.3%,-5.4%
O=C(CCCc1ccccc1)N1CCN(C2CCCCC2)CC1,12.4%,29.3*,-1.7%,.,-3.5%,5.0%
COc1ccc(N=Nc2ccc3ccccc3c2)c(O)c1,-0.6%,50.0*,-11.3%,.,-9.5%,-6.7%
SMILES,FBPA Giardia inh,Cycloheximide cs,TbPYK inhibitor,Shiga inhibitor,LmPK inh,RE007 growth inh
Cc1ccc(-c2nc(NCCN(C)C)c3ccccc3n2)cc1,4.4%,18.2*,-3.4%,79.9,0.1%,-3.1%
C/C(=N/NC(=O)c1ccccc1O)c1ccc(N2C(=O)C3CCCCC3C2=O)cc1 (centres undefined),-3.4%,22.2*,1.8%,55.8*,-2.4%,-7.1%
COCC(C)n1c(C)cc(C(=O)COC(=O)c2cc(=O)[nH]c3ccccc23)c1C (centres undefined),.,.,-3.0%,.,.,36.8%
O=C(NCCO)C(=O)NCC1OCCCN1S(=O)(=O)c1cc(F)ccc1F (centres undefined),.,-2.8,-3.3%,-14.6,-9.0%,-5.7%
Cc1cc(Cl)ccc1NS(=O)(=O)c1ccc2c(c1)CC(C)N2C(=O)C1CCC1 (centres undefined),.,.,1.0%,.,.,.
c1ccc(-c2ccc(-c3csnn3)cc2)cc1,3.5%,33.1*,-1.3%,56.6*,-6.5%,-12.8%
COC(=O)c1ccc(/C=N/NC(=O)c2ccccc2Cl)cc1,-1.4%,41.5*,-16.6%,47.1*,-7.0%,3.7%
CCC(=O)Nc1cc(C)c(NC(=O)c2ccco2)cn1,3.0%,6.7,-3.1%,6.8,-1.4%,-10.2%
CCOc1cccc(C(=O)Nc2ccc3ccccc3c2)c1,3.1%,20.6*,0.9%,36.8,-3.8%,-1.0%
O=S1(=O)c2ccccc2N(Cc2cccc(F)c2)c2ccccc21,.,.,-2.3%,.,.,.
COCCCNC(=S)NNC(=S)Nc1cccc(Cl)c1,19.6%,28.1*,-14.6%,90.1*,2.7%,2.3%
Cc1cc(C(=O)Nc2nnc(C3CCCCC3)s2)cs1,-1.7%,38.1*,-0.4%,62.5,-3.0%,-8.5%
Cc1ccc(-c2cc(C(=O)NCCCN3CCOCC3)c3ccccc3n2)cc1C,-16.9%,8.3,-3.1%,46.5*,4.0%,0.3%
CC1CCCCN1C(=O)COC(=O)/C=C/c1ccc2ccccc2n1 (centres undefined),-1.6%,47.8*,0.9%,47.7*,0.0%,-7.6%
CCC[C@@H]1CC(C(=O)NC(C2O[C@H](SC)C(OP(=O)(O)O)[C@H](O)[C@H]2O)[C@H](C)Cl)N(C)C1 (some centres undefined),4.5%,-2.9,4.0%,-9.4,.,.
Nc1cc(C(F)(F)F)ccc1OCC1CCCO1 (centres undefined),5.4%,25.6*,0.1%,20.9*,-1.3%,-21.6%
COc1ccc(C)cc1NC(=O)NNC(=O)c1ccoc1C,.,+,1.7%,31.0*,-2.7%,-22.1%
CCOC(=O)Cc1csc(NC(=O)/C=C/c2ccco2)n1,-1.7%,25.3*,-5.7%,59.5*,0.5%,10.7%
CCc1ccc(C2=CC(c3cccc(Br)c3)n3nnnc3N2)cc1 (centres undefined),.,.,4.9%,.,.,.
CC(=O)c1c(NCc2ccccc2)nc(=O)n(-c2ccccc2)c1C,-21.5%,23.9*,2.2%,54.2,-6.5%,-2.6%
